Measurements as given in PubChem BioAssay.

assay: binders of probe aFST on microarray, primary screen, stem cell growth factor project, biochemical, small-molecule microarray, fluorescence 635/667 (AID 1086); conditions: higher = more signal;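 further: score merges 667 nm fluorescence with signal-to-noise of each printed compound spot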

Compound	composite z-score
C=CCC(OC(C)=O)[C@@H]1[C@@H](N(Cc2ccc(-c3cccc(C(F)(F)F)c3)o2)C(=O)Cc2ccc(OC)cc2)c2cc(OCCCO)ccc2N1C(=O)Cc1ccc(OC)cc1 (some centres undefined)	-0.239
C[n+]1ccc2ccc(O)cc2c1	-0.173
C=C(CCCC)/C(=C/C[C@H](OC(C)=O)c1ccc(CO)o1)c1cc(C(=O)OC)ccc1OC	0.439
COCCOC(=O)N1C(=O)[C@@]2(c3cc(C#Cc4ccc(OC)cc4)ccc31)[C@H](c1ccc(OCCO)cc1)N1[C@H](c3ccccc3)[C@H](c3ccccc3)OC(=O)[C@H]1[C@@H]2C(=O)N1CCc2cc(OC)c(OC)cc2C1	0.225
CC(C)C(O)C1C=CC2C(=O)N(C)C(=O)C2N1N1CCCCC1 (centres undefined)	0.772
CCN(CC)c1ccc(N2CC=CC34O[C@@H]5C=CCOC(=O)[C@@H]5[C@H]3C(=O)N(CCCCCO)[C@@H]4C2=O)cc1 (some centres undefined)	-0.409
Cc1cc(C)c(C(O)C2C=CC3C(=O)NC(=O)C3N2Nc2ccccn2)c(C)c1 (centres undefined)	0.578

assay: binders of probe aHhip on microarray, primary screen, stem cell growth factor project, biochemical, small-molecule microarray, fluorescence 635/667 (AID 1087); conditions: higher = more signal;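 further: score merges spot fluorescence at 667nm with spot signal to noise ratio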

Compound	composite z-score
O=C1c2ccccc2[C@](Cc2ccccc2I)(C(=O)O)[C@H](c2ccc(CO)cc2)N1Cc1ccccc1C(F)(F)F	-0.312
C=CCN1C(=O)[C@@]2(O[C@@H](CCO)[C@H]([Si](C)(C)c3ccc(OC)cc3)[C@H]2C)c2cc(NC(C)=O)ccc21	0.294
O=C1O[C@@H](c2ccccc2)[C@@H](c2ccccc2)N2[C@@H](c3ccc(O)cc3)[C@]3(C(=O)Nc4ccccc43)[C@@H](C(=O)NC[C@H](O)c3ccccc3)[C@H]12	-0.12
C=C(CCCC)C(=O)CC[C@@H](OC(=O)c1ccccc1-c1ccccc1C(=O)O)c1ccc(CO)o1	0.192
COCCOC(=O)N1C(=O)[C@@]2(c3cc(C#CCCO)ccc31)[C@H](c1ccc(O)cc1)N1[C@H](c3ccccc3)[C@H](c3ccccc3)OC(=O)[C@H]1[C@@H]2C(=O)N1CCCCCCC1	0.7
O=C(NCC(O)CO)[C@]1(CCS(=O)(=O)c2ccccc2)N=C(c2ccc(OCCCO)cc2)O[C@@H]1c1ccccc1 (some centres undefined)	-0.288
CC(C)NC(=O)[C@@H]1c2ccccc2C(=O)N(C2CCCCC2)[C@H]1c1ccc(CO)cc1	-0.216
CCOC(=O)C=Cc1cccc(OC)c1O	-0.439
NC(=O)NCC#Cc1ccc2c(c1)[C@]1(C(=O)N2)[C@H](C(=O)NC[C@H](O)c2ccccc2)[C@H]2C(=O)O[C@H](c3ccccc3)[C@H](c3ccccc3)N2[C@@H]1c1ccccc1OCCO	-0.0994
CN1C(=O)C2C(C1=O)C1C=C(c3ccc(CO)cc3)C2C(C2CC2)N1Cc1cc2c(cc1Br)OCO2 (centres undefined)	-0.127
O=C1OCCC/C=C\[C@H]2OC34C=CCN(Cn5nnc6ccccc65)C(=O)[C@H]3N(CCCO)C(=O)[C@@H]4C12 (some centres undefined)	-0.271
CC(C)N1C(=O)c2ccccc2[C@](C)(C(=O)NC2CC2)[C@@H]1c1ccc(CO)cc1	0.0246
O=C1C2C=CC(C(O)CCc3ccccc3)N(Nc3ccccc3)C2C(=O)N1c1ccccc1 (centres undefined)	-0.0645
O=C1O[C@H](c2ccccc2)[C@H](c2ccccc2)N2[C@H]1[C@@H](C(=O)N1CCCCCCC1)[C@]1(C(=O)Nc3ccc(C#CC4=CCCCC4)cc31)[C@H]2c1ccc(O)cc1	2.58
CC(C)OC(=O)C1=CCC(c2cccc(Cl)c2)O1 (centres undefined)	-0.409
C=CCN1C(=O)[C@@]2(O[C@@H](CCO)[C@H]([Si](C)(C)c3ccc(OC)cc3)[C@H]2C)c2cc(N3C(=O)COc4ccccc43)ccc21	-0.358
C=CCC(OC(C)=O)[C@@H]1[C@@H](N(Cc2ccc(-c3ccccc3)cc2)C(=O)c2ccc(C)cc2)c2cc(OCCCO)ccc2N1C(=O)c1ccc2ccccc2n1 (some centres undefined)	0.154
COCCOC(=O)N1C(=O)[C@@]2(c3cc(C#CC4=CCCCC4)ccc31)[C@H](c1ccc(OCCO)cc1)N1[C@H](c3ccccc3)[C@H](c3ccccc3)OC(=O)[C@H]1[C@@H]2C(=O)Nc1nc2ccccc2s1	0.0722
O=[N+]([O-])c1ccc(C[n+]2ccc(CCCO)cc2)o1	0.251
C=C(C)[C@@H]1CC=C(C(O)C2C=CC3C(=O)N(Cc4ccccc4)C(=O)C3N2n2cnnc2)CC1 (some centres undefined)	0.208
CCCNC(=O)[C@@]1(C)c2ccccc2C(=O)N(Cc2cc(F)cc(C(F)(F)F)c2)[C@H]1c1ccc(CO)cc1	-0.181
CO[C@H]1O[C@H](CO)[C@@H](OC(=O)Nc2cccc(F)c2)[C@H](OC(=O)Nc2ccccc2-c2ccccc2)[C@@H]1OC(=O)Nc1ccccc1-c1ccccc1	-0.374
